Source: the antibiotic and cytotoxicity screens of Wong et al. (2023)
In all, about 39,000 compounds went through this assay and about 1,500 (3.8%) were called active. What follows is part of a selection rich in actives, with near analogues and random picks from the rest.

Test system: HSkMC (human skeletal muscle cells)
Experiment: cytotoxicity call (relative viability < 0.9)
Settings: 10 µM

Row | Compound | cytotoxicity call
1 | COc1cc2c(cc1OC)-c1c(oc3c4c(ccc3c1=O)OC(C)(C)C=C4)CO2 | inactive
2 | CS(=O)(=O)CCNCc1nc(-c2ccc3ncnc(Nc4ccc(OCc5cccc(F)c5)c(Cl)c4)c3c2)cs1 | active
3 | COc1ccc(S(=O)(=O)N(C)C[C@H]2Oc3ncc(C#CC4(O)CCCC4)cc3C(=O)N([C@H](C)CO)C[C@H]2C)cc1 | inactive
4 | C[C@@H]1CN([C@H](C)CO)C(=O)c2cc(NS(=O)(=O)c3cccs3)ccc2O[C@@H]1CN(C)S(=O)(=O)c1cccs1 | inactive
5 | [O-][NH2+]N1CCCCC1 | inactive
6 | C=C1C(=O)OC2CC3(C)CCCC(C)C3=CC12 (configuration not stated) | active
7 | C[C@@H]1CN([C@@H](C)CO)C(=O)c2cc(NS(=O)(=O)c3cn(C)cn3)ccc2O[C@@H](C)CCCCO[C@@H]1CN(C)S(=O)(=O)c1ccccc1 | inactive
8 | C[C@H]1CN([C@@H](C)CO)C(=O)Cc2cc(NS(C)(=O)=O)ccc2O[C@H]1CN(C)S(C)(=O)=O | inactive
9 | O=C(C[C@@H]1C=C[C@H](NC(=O)c2ccncc2)[C@@H](CO)O1)NCc1ccncn1 | inactive
10 | CCOC(=O)c1ccc(N)cc1 | inactive
11 | COc1ccc(S(=O)(=O)N(C)C[C@@H]2Oc3c(NC(=O)c4ccncc4)cccc3C(=O)N([C@H](C)CO)C[C@@H]2C)cc1 | inactive
12 | C[C@H](CO)N1C[C@H](C)[C@@H](CN(C)S(=O)(=O)c2ccc(Cl)cc2)OCCCC[C@H](C)Oc2ccc(NS(=O)(=O)c3ccccc3)cc2C1=O | inactive
13 | COc1ccc(CCN(C)CCCOc2ccc(S(=O)(=O)c3c(C(C)C)cn4ccccc34)cc2)cc1OC | active
14 | Cc1noc(C)c1S(=O)(=O)Nc1ccc2c(c1)CC(=O)N([C@@H](C)CO)C[C@@H](C)[C@@H](CN(C)Cc1ccccc1)O2 | inactive
15 | COc1ccc(S(=O)(=O)Nc2ccc3c(c2)C(=O)N([C@H](C)CO)C[C@@H](C)[C@@H](CN(C)Cc2ccncc2)O3)cc1 | inactive
16 | O=C(Nc1ccc(C(F)(F)F)cc1)Nc1ccc2c(c1)[C@H]1C[C@@H](CC(=O)N3CCc4ccccc4C3)O[C@H](CO)[C@H]1O2 | inactive
17 | C[C@@H]1CN([C@H](C)CO)S(=O)(=O)c2ccc(C#CC3CC3)cc2O[C@@H]1CN(C)Cc1ccc(F)cc1 | inactive
18 | C[C@H]1CN([C@@H](C)CO)C(=O)c2cccc(NC(=O)CCCCCC(=O)Nc3ccccc3N)c2O[C@@H]1CN(C)Cc1ccccc1 | active
19 | C[C@H](CO)N1C[C@H](C)[C@@H](CN(C)Cc2ccc(Oc3ccccc3)cc2)Oc2c(NC(=O)Cc3ccccc3)cccc2C1=O | inactive
20 | O=C(C[C@H]1CC[C@@H](NS(=O)(=O)c2ccc(F)cc2)[C@H](CO)O1)N1CCC(Cc2ccccc2)CC1 | inactive
21 | COc1ccc2ccccc2c1-c1c(OC)ccc2ccccc12 | inactive
22 | C[C@@H]1CN([C@H](C)CO)C(=O)Cc2cc(NC(=O)Cc3cn(C)c4ccccc34)ccc2O[C@@H]1CN(C)Cc1ccc(C(F)(F)F)cc1 | inactive
23 | COc1ccc(S(=O)(=O)Nc2ccc3c(c2)CC(=O)N([C@@H](C)CO)C[C@@H](C)[C@@H](CN(C)S(=O)(=O)c2c(C)noc2C)O3)cc1 | inactive
24 | Cc1noc(C)c1NC(=O)Nc1ccc2c(c1)C(=O)N([C@@H](C)CO)C[C@H](C)[C@@H](CN(C)C(=O)Nc1cccc3ccccc13)OCCCC[C@@H](C)O2 | inactive

Row | Compound | cytotoxicity call
25 | C[C@H]1CN([C@@H](C)CO)C(=O)c2cccc(NC(=O)C3CCOCC3)c2O[C@H]1CN(C)S(=O)(=O)c1cn(C)cn1 | inactive
26 | COc1ccc(S(=O)(=O)Nc2cccc3c2O[C@@H](CN(C)Cc2ccc(-c4ccccc4)cc2)[C@H](C)CN([C@@H](C)CO)C3=O)cc1 | inactive
27 | C[C@H](CO)N1C[C@H](C)[C@H](CN(C)Cc2ccccc2)Oc2ncc(-c3cccc(C(F)(F)F)c3)cc2C1=O | inactive
28 | CCC(=O)N1Cc2cc(C(=O)Nc3nccs3)nc(-c3cccc(-c4ccccc4OC)c3)c2[C@H]1CCO | active
29 | C[C@H]1CN([C@@H](C)CO)C(=O)c2cc(NC(=O)Nc3ccc(C(F)(F)F)cc3)ccc2O[C@H]1CN(C)Cc1ccc(-c2ccccc2)cc1 | active
30 | CO[C@@H]1CN(C)C(=O)c2ccc(NS(=O)(=O)c3cn(C)cn3)cc2OC[C@H](C)N(CCC(F)(F)F)C[C@H]1C | inactive
31 | C[C@@H]1CN([C@H](C)CO)C(=O)Cc2cc(NC(=O)c3ccncc3)ccc2O[C@@H]1CN(C)Cc1ccc(C(=O)O)cc1 | inactive
32 | Cc1ccc(S(=O)(=O)N(C)C[C@@H]2OCCCC[C@H](C)Oc3ccc(NC(=O)Nc4c(C)noc4C)cc3C(=O)N([C@H](C)CO)C[C@H]2C)cc1 | inactive
33 | O=C(C[C@H]1CC[C@H]2[C@@H](COC[C@@H](O)CN2S(=O)(=O)c2cccc(Cl)c2)O1)NCCCN1CCOCC1 | inactive
34 | Cc1noc(C)c1S(=O)(=O)Nc1ccc2c(c1)C(=O)N([C@H](C)CO)C[C@@H](C)[C@@H](CN(C)Cc1ccc(C(F)(F)F)cc1)OCCCC[C@H](C)O2 | inactive
35 | COc1ccc(CN(C)C[C@@H]2OCCCC[C@H](C)Oc3ccc(NC(=O)NC(C)C)cc3C(=O)N([C@H](C)CO)C[C@H]2C)cc1 | inactive
36 | C[C@@H]1CCCCO[C@@H](CN(C)Cc2ccc(C(F)(F)F)cc2)[C@H](C)CN([C@@H](C)CO)C(=O)c2cc(NS(=O)(=O)c3ccc(Cl)cc3)ccc2O1 | active
37 | CN(C)C/C=C/C(=O)Nc1ccc(C(=O)Nc2cccc(Nc3ncc(Cl)c(-c4c[nH]c5ccccc45)n3)c2)cc1 | active
38 | C[C@H](CO)N1C[C@H](C)[C@@H](CN(C)Cc2ccc(-c3ccccc3)cc2)OCc2ccccc2-c2c(n(C)c3ccccc23)C1=O | inactive
39 | CC1(C)[C@H]2CC[C@@]1(C)c1nn(-c3ccccc3)c(C(F)(F)F)c12 | inactive
40 | C[C@H](CO)N1C[C@H](C)[C@@H](CN(C)S(=O)(=O)c2cn(C)cn2)Oc2c(NC(=O)CCC(F)(F)F)cccc2C1=O | inactive
41 | Cn1ncc2c1CCCC2=O | inactive
42 | CS(C)(=O)=O | inactive
43 | C[C@@H]1CN([C@@H](C)CO)C(=O)c2cc(NC(=O)CCC(F)(F)F)ccc2O[C@@H](C)CCCCO[C@@H]1CN(C)C(=O)CCC(F)(F)F | inactive
44 | C[C@H]1CN([C@@H](C)CO)C(=O)c2cc(-c3ccc(C(=O)N(C)C)cc3)cnc2O[C@@H]1CN(C)C(=O)c1ccncc1 | inactive
45 | O=C(C[C@H]1CC[C@@H]2[C@H](COC[C@H](O)CN2S(=O)(=O)c2ccccc2)O1)NCc1ccc(-c2ccccc2)cc1 | inactive
46 | C=CC[C@H](CC(=O)N(CCO)Cc1ccccc1)C(=O)N[C@H](COC(=O)[C@@H](CC=C)Cc1ccc(F)cc1)Cc1c[nH]c2ccccc12 | inactive
47 | C[C@H]1CN([C@@H](C)CO)C(=O)c2cc(NC(=O)Nc3ccc(F)cc3)ccc2O[C@@H]1CN(C)C(=O)Nc1cccc2ccccc12 | inactive
